Measurements reported in PubChem BioAssay (NCATS).
Records with an inconclusive call do not appear. Entries that show only a call come without a potency. The source made the active and inactive calls. Unless noted, the call rests on the fitted dose curve; in most records, active means well fitted curve in the direction sought with a large enough effect; inconclusive means small, poorly fitted or top-dose-only effect, or another doubt; inactive means no such curve, though single readings can be large; an effect the other way counts as inactive or inconclusive.

Tests used:
[1] = NS1 protein of Zika virus - qHTS assay to identify small molecule inhibitors in human HEK 293 cells (AID 1347053); settings: HEK293 ZIKV MR766 infection, NS1 TR-FRET, 24 h; series mostly up to 46.1 µM; further: nearly all actives have a fitted effect of over 55% in size
In short: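 Compound-treated (1 h pre-infection) HEK 293 cells infected with ZIKV MR766, MOI = 0.5; after 24 h at 37 C, NS1 read by TR-FRET; data normalized to uninfected and infected controls.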

[2] = qHTS for Inhibitors of the Functional Ribonucleoprotein Complex (vRNP) of Lassa (LASV) Arenavirus: LASV Primary Screen - GLuc reporter signal (AID 1347082; calls by dose curve; tested in HEK293 reporter line; further: nearly all actives have a fitted effect of over 60% in size); settings: LASV minigenome vRNP, Gaussia luciferase reporter; series mostly up to 57.5 µM
[3] = qHTS for Inhibitors of the Functional Ribonucleoprotein Complex (vRNP) of Lassa (LASV) Arenavirus: Viability assay - alamar blue signal for LASV Primary Screen (AID 1347083; calls by dose curve; tested in HEK293 reporter line; further: nearly all actives have a fitted effect of over 80% in size); settings: cell viability, alamar blue fluorescence (LASV minigenome counter-screen); series mostly up to 57.5 µM
[4] = qHTS for Inhibitors of the Functional Ribonucleoprotein Complex (vRNP) of Lymphocytic Choriomeningitis Arenaviruses (LCMV): Viability assay - alamar blue signal for LCMV Primary Screen (AID 1347085; calls by dose curve; tested in HEK293 reporter line; further: nearly all actives have a fitted effect of over 80% in size); settings: alamar blue viability counter-screen, LCMV vRNP screen cells; series mostly up to 57.5 µM
[5] = biological target: Nucleoprotein (Lymphocytic choriomeningitis virus (strain Armstrong)) (UniProt P09992); assay: qHTS for Inhibitors of the Functional Ribonucleoprotein Complex (vRNP) of Lymphocytic Choriomeningitis Arenaviruses (LCMV): LCMV Primary Screen - GLuc reporter signal (AID 1347086; calls by dose curve; further: nearly all actives have a fitted effect of over 70% in size); settings: LCMV minigenome vRNP cell assay, Gaussia luciferase reporter; series mostly up to 57.5 µM
[6] = qHTS of pediatric cancer cell lines to identify multiple opportunities for drug repurposing: Primary screen for TC32 cells (AID 1347089); settings: TC32 Ewing sarcoma viability, CellTiter-Glo luminescence, 48 h; series mostly up to 45.8 µM; further: nearly all actives have a fitted effect of over 60% in size
In short: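 In the primary qHTS, MIPE compounds were tested at 11 concentrations (0.78 nM to 46 µM) and NPC compounds at 8 (0.59 nM to 46 µM) on TC32 cells for 48 h. CellTiter-Glo luminescence gave viability.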

[7] = qHTS of pediatric cancer cell lines to identify multiple opportunities for drug repurposing: Primary screen for SJ-GBM2 cells (AID 1347091); settings: SJ-GBM2 viability, CellTiter-Glo luminescence, 48 h; series mostly up to 46 µM
In short: (§1)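 Viability measured as metabolically active cells via CellTiter-Glo luminescence following 48 hours of compound exposure, 11-point dilutions in confirmatory testing. 500-1,000 cells/well plated 5 hours before dosing; controls were DMSO and 2.3 µM bortezomib.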

[8] = qHTS of pediatric cancer cell lines to identify multiple opportunities for drug repurposing: Primary screen for A673 cells (AID 1347092); settings: A673 Ewing sarcoma viability, CellTiter-Glo ATP luminescence, 48 h; series mostly up to 46 µM; further: nearly all actives have a fitted effect of over 45% in size
In short: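 48 h compound exposure, A673, 500-1,000 cells/well, 37 degrees C/5% CO2. MIPE: 11-point, 0.78 nM-46 µM; NPC: 8-point, 0.59 nM-46 µM (final). Readout CellTiter-Glo luminescence after 15 min RT.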

[9] = qHTS of pediatric cancer cell lines to identify multiple opportunities for drug repurposing: Primary screen for SK-N-MC cells (AID 1347093); settings: SK-N-MC viability, CellTiter-Glo luminescence, 48 h; series mostly up to 46 µM; further: potency means the concentration at half of the fitted maximal effect
In short: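 Metabolically active cells were quantified by ATP-dependent luminescence (CellTiter-Glo, 15 min at room temperature) following 48 h treatment. Cells had been plated at 500-1,000 per well and settled for 5 h beforehand.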

[10] = qHTS of pediatric cancer cell lines to identify multiple opportunities for drug repurposing: Primary screen for BT-37 cells (AID 1347094); settings: BT-37 viability, CellTiter-Glo luminescence, 48 h; series mostly up to 57.3 µM
In short: (§2)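 Phenotypic viability qHTS, 48 h compound exposure, CellTiter-Glo luminescence read-out; multi-concentration dosing so that potency and efficacy derive directly from the primary screen's curves.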

[11] = qHTS of pediatric cancer cell lines to identify multiple opportunities for drug repurposing: Primary screen for NB-EBc1 cells (AID 1347095); settings: NB-EBc1 neuroblastoma viability, CellTiter-Glo luminescence, 48 h; series mostly up to 46 µM
In short: as §2

[12] = qHTS of pediatric cancer cell lines to identify multiple opportunities for drug repurposing: Primary screen for U-2 OS cells (AID 1347096); settings: U-2 OS viability, CellTiter-Glo luminescence, 48 h; series mostly up to 46 µM; further: nearly all actives have a fitted effect of over 50% in size
In short: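 Viability after 48 h compound treatment at 37C, 500-1,000 cells/well, read as ATP luminescence with CellTiter-Glo. Primary screens used 11-point (MIPE, 0.78 nM-46 µM) or 8-point (NPC, 0.59 nM-46 µM) final concentrations; follow-up screens used 11-point dilutions.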

[13] = qHTS of pediatric cancer cell lines to identify multiple opportunities for drug repurposing: Primary screen for Saos-2 cells (AID 1347097); settings: Saos-2 viability, CellTiter-Glo ATP luminescence, 48 h; series mostly up to 46 µM; further: nearly all actives have a fitted effect of over 40% in size; further: potency means the concentration at half of the fitted maximal effect
In short: as §2

[14] = qHTS of pediatric cancer cell lines to identify multiple opportunities for drug repurposing: Primary screen for SK-N-SH cells (AID 1347098); settings: SK-N-SH viability, CellTiter-Glo luminescence, 48 h; series mostly up to 57 µM;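 further: DMSO served as neutral control and bortezomib at 2.3 µM as positive control; nearly all actives have a fitted effect of over 65% in size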
In short: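 Cells (500-1,000/well) rested 5 h, then received compounds for 48 h; metabolically active cells were measured by CellTiter-Glo luminescence. Final concentrations spanned up to 46 µM (MIPE, 11-point) or 0.59 nM-46 µM (NPC, 8-point) in primary screens, 11-point in follow-ups.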

[15] = qHTS of pediatric cancer cell lines to identify multiple opportunities for drug repurposing: Primary screen for NB1643 cells (AID 1347099); settings: NB1643 neuroblastoma viability, CellTiter-Glo luminescence, 48 h; series mostly up to 46 µM; further: nearly all actives have a fitted effect of over 50% in size; further: potency means the concentration at half of the fitted maximal effect
In short: as §2

[16] = qHTS of pediatric cancer cell lines to identify multiple opportunities for drug repurposing: Primary screen for DAOY cells (AID 1347090); settings: DAOY medulloblastoma viability, CellTiter-Glo luminescence, 48 h; series mostly up to 46 µM; further: nearly all actives have a fitted effect of over 55% in size
In short: as §1

Nucleoprotein (Lymphocytic choriomeningitis virus (strain Armstrong)), sequence (P09992 whole entry, looked up): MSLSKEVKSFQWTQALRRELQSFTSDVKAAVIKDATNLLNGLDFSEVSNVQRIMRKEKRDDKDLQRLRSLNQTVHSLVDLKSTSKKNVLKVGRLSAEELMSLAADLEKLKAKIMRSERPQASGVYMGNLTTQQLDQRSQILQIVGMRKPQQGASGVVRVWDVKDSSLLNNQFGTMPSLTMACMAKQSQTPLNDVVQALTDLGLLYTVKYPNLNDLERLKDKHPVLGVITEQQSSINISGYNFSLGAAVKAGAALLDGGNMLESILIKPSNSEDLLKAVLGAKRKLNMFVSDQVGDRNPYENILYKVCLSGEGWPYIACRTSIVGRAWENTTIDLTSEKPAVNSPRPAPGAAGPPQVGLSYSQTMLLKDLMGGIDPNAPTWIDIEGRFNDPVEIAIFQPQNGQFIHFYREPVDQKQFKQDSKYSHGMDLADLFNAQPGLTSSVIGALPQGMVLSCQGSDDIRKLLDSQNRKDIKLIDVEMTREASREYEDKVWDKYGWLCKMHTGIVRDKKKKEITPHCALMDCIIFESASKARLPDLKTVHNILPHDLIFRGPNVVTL

| Compound | Potency [1] | Potency [2] | Potency [3] | Potency [4] | Potency [5] | Potency [6] | Potency [7] | Potency [8] | Potency [9] | Potency [10] | Potency [11] | Potency [12] | Potency [13] | Potency [14] | Potency [15] | Potency [16] |
| --- | --- | --- | --- | --- | --- | --- | --- | --- | --- | --- | --- | --- | --- | --- | --- | --- |
| C[C@]12CC[C@H]3[C@@H](CCC4=CC(=O)CC[C@@]43C)[C@@H]1CC[C@@H]2C(=O)O | inactive | inactive | inactive | inactive | inactive | inactive | inactive | inactive | inactive | inactive | inactive | inactive | inactive | inactive | inactive |  |
| CN1C2CCC(C)(C)C1CC(OC(=O)C(O)(c1cccs1)c1cccs1)C2 (stereo unspecified) | inactive | inactive | inactive | inactive | inactive | inactive |  | inactive | inactive | inactive | inactive | inactive | inactive |  | inactive | inactive |
| CN1C[C@@H](NS(=O)(=O)N(C)C)C[C@@H]2c3cccc4c3c(cn4C)C[C@H]21 | inactive | inactive | inactive | inactive | inactive | inactive | inactive | inactive | inactive | inactive | inactive | inactive | inactive | inactive | inactive |  |
| OC(c1ccccc1)(c1ccccc1)C1CCNCC1 | inactive | inactive | inactive | inactive | inactive | inactive | inactive | inactive | inactive | inactive | inactive | inactive | inactive | inactive | inactive |  |
| CCN(CC)CCOC(=O)C(C)(c1ccccc1)c1ccccc1 | inactive | inactive | inactive | inactive | inactive | inactive | inactive | inactive | inactive | inactive | inactive | inactive | inactive | inactive | inactive |  |
| C[C@]12CC[C@H](O)CC1=CC[C@@H]1[C@@H]2CC[C@]2(C)C(=O)CC[C@@H]12 | inactive | inactive | inactive | inactive | inactive | inactive | inactive | inactive | inactive | inactive | inactive |  | inactive | inactive | inactive | inactive |
| COCC(=O)N(c1c(C)cccc1C)C(C)C(=O)OC (stereo unspecified) | inactive | inactive | inactive | inactive | inactive | inactive | inactive | inactive | inactive | inactive | inactive | inactive | inactive | inactive | inactive |  |
| ClCc1cccc(Cl)c1 | inactive | inactive | inactive | inactive | inactive | inactive | inactive | inactive | inactive | inactive | inactive | inactive | inactive | inactive | inactive |  |
| CC#C[C@]1(O)CC[C@H]2[C@@H]3C[C@H](C)C4=CC(=O)CC[C@]4(C)[C@H]3CC[C@@]21C | inactive | inactive | inactive | inactive | inactive | inactive |  | inactive | 23.7 µM (active) |  |  |  | inactive | inactive |  | inactive |
| CC(C)=CCN1CC[C@@]2(C)c3cc(O)ccc3C[C@@H]1[C@@H]2C | inactive | inactive | inactive | inactive | inactive | inactive |  |  |  |  | inactive | inactive |  | inactive | inactive |  |
| C[C@]12C=CC(=O)C=C1CC[C@@H]1[C@@H]2CC[C@@]2(C)[C@H]1CC[C@]2(C)O | inactive | inactive | inactive | inactive | inactive | inactive |  |  |  | inactive |  |  |  | inactive |  |  |
| CN1C(=O)CN=C(c2ccccc2)c2cc(Cl)ccc21 | inactive | inactive | inactive | inactive | inactive |  | inactive |  | inactive | inactive | inactive | inactive | inactive | inactive |  | inactive |
| O=c1n(Cl)c(=O)n(Cl)c(=O)n1Cl | inactive | inactive | inactive | inactive | inactive |  | inactive | inactive | inactive | inactive | inactive | inactive | inactive | inactive | inactive | inactive |
| CCc1cc(OC)c(C[C@H](C)N)cc1OC | inactive | inactive | inactive | inactive | inactive | inactive | inactive |  |  | inactive | inactive |  | inactive |  | inactive |  |
| O=C(NC(=O)c1c(F)cccc1F)Nc1cc(Cl)c(OC(F)(F)C(F)C(F)(F)F)cc1Cl (stereo unspecified) | inactive | inactive | inactive | inactive | inactive | inactive |  | inactive | inactive |  | inactive |  | inactive | inactive | inactive |  |
| COP(=O)(OC)OC=C(Cl)Cl | inactive | inactive | inactive | inactive | inactive |  | inactive | inactive | inactive | inactive | inactive |  | inactive | inactive | inactive | inactive |
| CN1CCC(N(Cc2ccccc2)c2ccccc2)CC1 | inactive | inactive | inactive | inactive | inactive |  | inactive | inactive |  | inactive | inactive | inactive | inactive |  | inactive | inactive |
| CCOC(C(=O)OCCN(C)C)(c1ccccc1)c1ccccc1 | inactive | inactive | inactive | inactive | inactive | inactive | inactive | inactive |  | inactive | inactive | inactive | inactive | inactive | inactive |  |
| C[C@@H]1CN(C2CCC(C#N)(c3ccc(F)cc3)CC2)CC[C@]1(C(=O)O)c1ccccc1 (stereo partly specified) | inactive | inactive | inactive | inactive | inactive |  | inactive | inactive | inactive | inactive | inactive | inactive | inactive | inactive | inactive | inactive |
| CC(C)=C[C@@H]1[C@@H](C(=O)OCc2coc(Cc3ccccc3)c2)C1(C)C | inactive | inactive | inactive | inactive | inactive |  | inactive | inactive |  | inactive | inactive | inactive | inactive | inactive | inactive | inactive |
| COc1cc(C[C@@H](C)N)c(OC)cc1C | inactive | inactive | inactive | inactive | inactive |  | inactive | inactive | inactive |  |  |  | inactive | inactive | inactive | inactive |
| CN1[C@@H]2CC[C@H]1CC(OC(=O)c1cc(Cl)cc(Cl)c1)C2 (stereo partly specified) | inactive | inactive | inactive | inactive | inactive | inactive | inactive |  | 0.001 µM (active) |  | inactive | inactive | 75 µM (active) |  | 0.001 µM (active) |  |
| CN1CCc2cc(Cl)c(O)cc2[C@H]2c3ccccc3CC[C@@H]21 | inactive | inactive | inactive | inactive | inactive | inactive | inactive | inactive | inactive |  | inactive | inactive | inactive |  | inactive |  |
| CCCC(C)C1(CC)C(=O)N=C(S)NC1=O (stereo unspecified) | inactive | inactive | inactive | inactive | inactive |  | inactive | inactive | inactive | inactive | inactive | inactive | inactive | inactive | inactive | inactive |
| CNC(=O)NC(O)C(Cl)(Cl)Cl (stereo unspecified) | inactive | inactive | inactive | inactive | inactive |  | inactive | inactive | inactive | inactive | inactive | inactive | inactive | inactive | inactive | inactive |
